eIF4H FP inh: inhibitors of RNA binding by human eIF4H | AID 2012 | Q15056 | 290,000 tested, 0.94% active | eIF4H fluorescence polarization binding assay | inhibition, % at 35 µM;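 further: calls also rest on retests at 20 µM and on dose response follow-up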
CendR NRP1 mod: NRP-1/CendR interaction modulation | O14786 | FAM-RPARPAR peptide binding to NRP-1, fluorescence polarization | inhibition, % at 25 µM | 360,000 tested, 0.85% active | AID 602438;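 active means inhibition or corrected inhibition above about 18%, plus a signal ratio from 0.5 to 1.5, limit read from the data, passing the limit was not always enough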
Target sequence (O14786 whole entry, looked up): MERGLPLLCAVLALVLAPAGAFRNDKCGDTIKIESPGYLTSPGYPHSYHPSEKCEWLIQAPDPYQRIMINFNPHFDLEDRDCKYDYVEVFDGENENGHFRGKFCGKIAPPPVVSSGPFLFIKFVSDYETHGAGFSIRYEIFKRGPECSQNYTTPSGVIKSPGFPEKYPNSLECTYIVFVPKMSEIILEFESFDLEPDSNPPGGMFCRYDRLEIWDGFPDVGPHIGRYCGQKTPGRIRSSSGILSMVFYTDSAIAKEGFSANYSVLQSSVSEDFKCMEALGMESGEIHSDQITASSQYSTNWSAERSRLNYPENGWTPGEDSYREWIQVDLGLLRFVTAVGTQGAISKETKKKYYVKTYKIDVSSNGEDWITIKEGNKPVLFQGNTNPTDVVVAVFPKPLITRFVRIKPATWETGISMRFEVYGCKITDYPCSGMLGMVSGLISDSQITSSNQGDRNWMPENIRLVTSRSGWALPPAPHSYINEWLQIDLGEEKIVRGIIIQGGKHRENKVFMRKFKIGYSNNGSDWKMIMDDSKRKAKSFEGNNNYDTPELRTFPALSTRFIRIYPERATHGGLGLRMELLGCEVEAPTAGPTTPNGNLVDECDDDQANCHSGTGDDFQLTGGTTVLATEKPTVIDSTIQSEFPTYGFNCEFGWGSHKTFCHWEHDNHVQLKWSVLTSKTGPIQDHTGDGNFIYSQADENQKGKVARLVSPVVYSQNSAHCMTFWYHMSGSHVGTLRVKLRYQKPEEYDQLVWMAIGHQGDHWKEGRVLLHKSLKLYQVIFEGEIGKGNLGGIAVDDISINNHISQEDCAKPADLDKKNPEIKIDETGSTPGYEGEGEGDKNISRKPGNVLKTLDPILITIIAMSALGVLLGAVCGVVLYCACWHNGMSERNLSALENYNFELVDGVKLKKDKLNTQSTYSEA
MLLE-PAM2 inh: inhibitors of microRNA-mediated deadenylation, human PABP1 MLLE binding; AID 588489; inhibition, % at 20 µM; GST-MLLE / FITC-PAM2 fluorescence polarization; P11940; 360,000 tested, 0.36% active; in the data active means inhibition above about 35%, passing the limit was not always enough
PABP FP inh: blocks human PABP binding to poly(A) RNA. fluorescence polarization. AID 2014. inhibition, % at 35 µM. 290,000 tested, 1% active. P11940;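 further: calls also rest on retests at 20 µM and on dose response follow-up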
Each line names hits and unclear results; the compound was inactive in the other large screens. In the library only some 2.1% were active in any assay of this set; here they are far more common. Unless noted, how the calls were made is not given here.

Cc1ccc(Cc2cnc(NC(=O)/C(C#N)=C/c3ccc(-c4ccccc4[N+](=O)[O-])o3)s2)cc1	none
CC(C)(C)NC(=O)C(C1CC1)n1c(=O)c(-c2ccccc2)nc2ccccc21 (stereo not drawn)	none (no result: eIF4H FP inh, MLLE-PAM2 inh, PABP FP inh)
Cc1c(C(=O)N2CCOCC2)c(S(=O)(=O)Nc2cccc(C#N)c2)c(C)n1C	CendR NRP1 mod 22.1
Cc1c(NC(=O)c2nn3c(C(F)(F)F)cc(-c4ccccc4)nc3c2Cl)c(=O)n(-c2ccccc2)n1C	none
CCOc1ccccc1N1CCN(CC(=O)Nc2ccnn2C2CCCC2)CC1	none (no result: eIF4H FP inh, PABP FP inh)
CCOC(=O)C1Nc2ccc(C(=O)O)cc2C2C=CCC12 (stereo not drawn)	eIF4H FP inh 96, MLLE-PAM2 inh 50, PABP FP inh 94
Cc1nnc(SCC(=O)Nc2ccc3c(c2)OCO3)n(N)c1=O	eIF4H FP inh active, PABP FP inh 81
C[C@H](NC(=O)c1[nH]cnc1C(=O)Nc1ccccc1)c1ccccc1	CendR NRP1 mod 26 (no result: eIF4H FP inh, PABP FP inh)
Cc1cc(C)n(CCC(=O)N/N=C/c2c(O)ccc3ccccc23)n1	CendR NRP1 mod 34
O=C(CN(C(=O)CCC(=O)Nc1nccs1)c1ccccc1F)NCCc1ccccc1	none
COCCn1c(SCC(=O)N2CCC(C)CC2)nc2c([nH]c3ccccc32)c1=O	none
COCCN1CCC(CNCc2c(C(=O)N3CCCCC3)nc3c(C)cccn23)C1 (stereo not drawn)	eIF4H FP inh 62, PABP FP inh 28
COc1ccc(NC(=O)c2c(-c3c(Cl)cccc3Cl)noc2C)c(OC)c1	CendR NRP1 mod 25.5
COC(=O)[C@H](CC(C)C)NS(=O)(=O)c1ccc(F)cc1Br	none (no result: eIF4H FP inh, PABP FP inh)
CCOC(=O)c1c(NC(=O)CSc2nnnn2-c2ccc(OC)cc2)sc(C)c1C	MLLE-PAM2 inh 43
c1ccc(Cn2c(CNc3nc4ccccc4n3CCN3CCCCC3)nc3ccccc32)cc1	CendR NRP1 mod 30
Cc1ccc(/C=C/C(=O)N2CCc3ccccc32)o1	none
CC(Oc1ccc2c(-c3ccccc3)cc(=O)oc2c1)C(=O)NC(Cc1c[nH]c2ccc(O)cc12)C(=O)O (stereo not drawn)	eIF4H FP inh 85.8, PABP FP inh 57.5
O=C(/C=C\c1ccco1)c1ccc(NC(=O)c2ccco2)cc1	eIF4H FP inh inconclusive, PABP FP inh 53
Cc1c(NC(=S)N/N=C/C=C/c2ccccc2)c(=O)n(-c2ccccc2)n1C	none
COc1ccc([C@H]2C[C@@H](n3cc(-c4ccc(F)cc4)nn3)[C@H](O)CN2CC2CCCCC2)cc1	none (no result: eIF4H FP inh, PABP FP inh)
CCCCc1c(CCC)c(=N)c2ccccc2n1C	PABP FP inh 58
O=C(Nc1ccc(OC(F)F)cc1)c1cc(S(=O)(=O)N2CCOCC2)ccc1N1CCCC1	none (no result: eIF4H FP inh, PABP FP inh)
COc1ccc(COc2cc(-c3cccc(OC)c3)nc3ccc(NC(=O)c4ccc(C)cc4)cc23)cc1	none
Cc1ccc(NC(=O)N2CCCCCC2)c(C)c1	none
O=C(Cn1nnc(-c2cc(C(F)(F)F)cc(C(F)(F)F)c2)n1)NNC(=S)Nc1ccc(Cl)cc1	MLLE-PAM2 inh 41.2
CCCC[C@@H]1CCCO[C@@](C(=O)NCc2ccc(C)o2)(C(F)(F)F)C1	none (no result: eIF4H FP inh, PABP FP inh)
CN(C(=O)COC(=O)c1ccccc1Cc1ccccc1)C1CCS(=O)(=O)C1 (stereo not drawn)	none
COc1ccc(C)cc1NC(=O)Cc1csc(NC(=O)Nc2ccccc2OC)n1	none (no result: eIF4H FP inh, PABP FP inh)
CC(=O)Nc1ccc(NC(=S)NC(=O)/C=C/c2ccco2)cc1	eIF4H FP inh 74.5
CCCCn1c(O)c2n(c1=O)Cc1ccccc1N=C2c1ccc(C)cc1	none (no result: eIF4H FP inh, PABP FP inh)
CCC1CCCCN1C(=S)NC(=O)c1cccc([N+](=O)[O-])c1 (stereo not drawn)	MLLE-PAM2 inh 42
Cc1nc(S/C(=C\c2ccc(-c3ccc(C(=O)O)c(Cl)c3)o2)C(=O)O)n[nH]1	eIF4H FP inh 75, PABP FP inh 55
COc1cc(/C=C(\C#N)C(=O)NCC2CCCO2)ccc1O (stereo not drawn)	eIF4H FP inh active, PABP FP inh 58.7
CCOC(=O)CC(=O)Nc1ncnc2c1C(c1ccccc1)c1c(ccc3ccccc13)O2 (stereo not drawn)	CendR NRP1 mod 24 (no result: eIF4H FP inh, PABP FP inh)
O=C(Nc1ccccc1)c1cc(-n2cnnc2)ccc1Cl	none
CCCN(CCC)C1=N/C(=C\c2ccco2)C(=O)N1c1ccccc1	none
CCOC(=O)c1csc(COc2ccc(OC)cc2)n1	CendR NRP1 mod 30
Cc1ccc(N(CC(=O)NC2CCCCC2)C(=O)CCCC(=O)Nc2ccccn2)cc1	eIF4H FP inh 79.4, PABP FP inh 68.9
O=C(Nc1cccc(Cl)c1)c1cccc(N2C(=O)C3CC=CCC3C2=O)c1 (stereo not drawn)	none
Nc1ccc(C(=O)NN2C(=O)[C@H](Cl)C2c2ccc(Cl)cc2)cc1 (stereo partly drawn)	none (no result: eIF4H FP inh, PABP FP inh)
COc1ccccc1CCC(=O)Oc1ccc(C#N)cc1OC	none
CCC(C)N(C(=O)Cn1c(=O)cnc2ccccc21)C1CCS(=O)(=O)C1 (stereo not drawn)	none (no result: eIF4H FP inh, PABP FP inh)
Cc1cccc(CCN2CCN=C2Nc2ccccc2)c1	CendR NRP1 mod 27 (no result: eIF4H FP inh, PABP FP inh)
COC(=O)Nc1sc(C(=O)N(C)C)c(C)c1C(=O)OC	CendR NRP1 mod 24
Cc1n(-c2ccccc2)c2ccc(Cl)cc2[n+]1CCO	PABP FP inh 64
Cc1cc(C)c(C)c(S(=O)(=O)Nc2ccccc2C(=O)NN2CCOCC2)c1C	none (no result: eIF4H FP inh, PABP FP inh)
O=[N+]([O-])c1cccc(C(=S)N2CCN(c3ccccc3)CC2)c1	MLLE-PAM2 inh 63
CCC(CC)CC1CN2CCc3cc(OC)c(OC)cc3C2CC1(O)CC (stereo not drawn)	none (no result: eIF4H FP inh, PABP FP inh)
O=C(O)COc1ccccc1C=NNC(=O)c1ccccc1NS(=O)(=O)c1cccs1	none (no result: eIF4H FP inh, PABP FP inh)
Cc1ccc(-c2ccc(OCC(=O)N3CCOCC3)cc2)cc1	none
CCCCn1nc2cc(C(=O)NCc3ccc(OC(F)(F)F)cc3)ccc2c1OC	CendR NRP1 mod 27
CN1c2cccc3cccc(c23)N(C)C1(C)C	eIF4H FP inh 73, PABP FP inh 55
CC(C)C[C@@H](CN)NC(=O)c1nc[nH]c1C(=O)N[C@@H](C)C(=O)CNC[C@H](C)NC(=O)c1nc[nH]c1C(=O)N[C@@H](C)C(=O)O	none (no result: eIF4H FP inh, PABP FP inh)
O=C(O)c1cccc(Br)c1	none (no result: eIF4H FP inh, PABP FP inh)
CCn1nc2cc(C(=O)NCc3cc(C(F)(F)F)cc(C(F)(F)F)c3)ccc2c1OC	none
O=C(N=Nc1c(O)[nH]c2ccc([N+](=O)[O-])cc12)c1ccccc1Cl	PABP FP inh 6.1
CCCn1nnc(NC(=O)/C=C/c2ccco2)n1	none
CC(C)(C)OC(=O)[C@H](CCCCN)NC(=O)c1nc[nH]c1C(=O)N[C@@H](CCCCN)C(=O)OC(C)(C)C	CendR NRP1 mod 21 (no result: eIF4H FP inh, PABP FP inh)
CCC1CCCCN1CCCNC(=O)C1CCCN(S(=O)(=O)N2CC(C)CC(C)C2)C1 (stereo not drawn)	CendR NRP1 mod 27
CSc1ncnc2c1ncn2CCCN1CCN(Cc2c(C)cc(C)cc2C)CC1	none (no result: eIF4H FP inh, PABP FP inh)
CC(=NN(Cc1ccccc1)c1ccccc1)c1ccccc1	CendR NRP1 mod 22 (no result: eIF4H FP inh, PABP FP inh)
CC(C)(C)c1cc(C(=O)NNc2cc(C(F)(F)F)ccc2Cl)n(Cc2ccccc2)n1	eIF4H FP inh 52
NC(=O)C1CC2(C1)CC(C(N)=O)C2 (stereo not drawn)	none (no result: eIF4H FP inh, PABP FP inh)
O=C1C=C(O)CC(c2ccco2)C1 (stereo not drawn)	eIF4H FP inh 104, PABP FP inh 77
Cc1cccc(NCCC#N)c1	PABP FP inh active
CCOC(=O)C1=C(C)NC(C)=C(C(=O)OCC)C1C(=O)OCC(=O)NCc1ccc(F)cc1	none (no result: eIF4H FP inh, PABP FP inh)
O=C1CCn2c1c(O)c1ccccc1c2=O	MLLE-PAM2 inh 44.6 (no result: eIF4H FP inh, PABP FP inh)
